# Data: PubChem BioAssay
# Active and inactive are the calls of the source.
# Key:
# [1] = tested on: Plasmodium falciparum Sir2 (PF13_0152, Sir2A); assay: Plasmodium falciparum Sir2A binding compounds – biochemical, small-molecule microarray, 635 nm fluorescence, primary screen (AID 1098); settings: fluorescence 635 nm, higher = more signal;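 also: score merges spot fluorescence intensity with its signal-to-noise ratio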
# [2] = probe aDKK1 binding to arrayed compounds – biochemical, biotinylated probe, 635/667 nm fluorescence, primary screen (AID 1099); settings: small-molecule microarray, higher = more signal;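 also: score merges 667nm spot fluorescence with signal to noise across triplicate slides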
# [3] = probe aCHRDL2 binding to arrayed compounds – biochemical, biotinylated probe, 635/667 nm fluorescence, primary screen (AID 1100); settings: small-molecule microarray, higher = more signal
# [4] = change in splice reporter luminescence, either direction, cell-based, HEK293, spliceosome inhibition project, primary screen (AID 1101); settings: HEK293 splicing luciferase reporter, 24 h, higher = more signal, called active from +8 up or from −8 down;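 also: HEK293 cells carrying a splicing-competent luciferase reporter gene; test concentration not given here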
# [5] = target: Fibroblast growth factor 10 (Homo sapiens) (UniProt O15520); assay: compounds binding fibroblast growth factor 10 – biochemical, small-molecule microarray, 635 nm fluorescence, primary screen (AID 1102); settings: FGF10 binding, fluorescence 635 nm, higher = more signal
# [6] = tested on: glycogen synthase kinase-3 (GSK3A per assay name; protocol says GSK3B); assay: compounds binding glycogen synthase kinase-3 – biochemical, small-molecule microarray, 635 nm fluorescence, GSK3A, primary screen (AID 1103); settings: fluorescence 635 nm, higher = more signal; also: the record names both GSK3A and GSK3B
# [7] = target: Epidermal growth factor receptor (Homo sapiens) (UniProt P00533); assay: compounds binding epidermal growth factor receptor – biochemical, small-molecule microarray, 635 nm fluorescence, primary screen (AID 1104); settings: EGFR binding, higher = more signal;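 also: score merges 667 nm emission intensity with spot signal to noise over triplicate slides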
# [8] = target: Follistatin-related protein 3 (Homo sapiens) (UniProt O95633); assay: compounds binding follistatin-related protein 3 – biochemical, small-molecule microarray, 635 nm fluorescence, primary screen (AID 1105); settings: FSTL3 binding, higher = more signal;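 also: score merges emission near 667 nm and signal to noise per printed spot across three slides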
# [9] = target: Dickkopf-related protein 1 (Homo sapiens) (UniProt O94907); assay: small molecules binding DKK1 protein – biochemical, small-molecule microarray, 635 nm fluorescence scan, primary screen (AID 1106); settings: higher = more signal;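 also: score merges emission near 667 nm with signal to noise over three replicate slides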
# [10] = tested on: Inhibin beta A chain (activin A); assay: small molecules binding activin A – biochemical, small-molecule microarray, 635 nm fluorescence scan, primary screen (AID 1107); settings: INHBA, higher = more signal;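 also: mouse activin A protein probed at 4.33 µg/mL on printed slides; score merges bound-protein fluorescence near 667 nm with spot signal-to-noise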
# [11] = tested on: Human papillomavirus type 1a protein E7 (residues 44-93); assay: small molecules binding HPV E7 44-93 – biochemical, small-molecule microarray, residues 44-93, 635 nm fluorescence, primary screen (AID 1108); settings: fluorescence 635 nm, higher = more signal;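 also: E7 fragment applied at 1 µg/mL in TBST for 1 h at 4 C; score combines spot fluorescence with its signal to noise ratio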
# [12] = hepatitis C replication reporter changes, two-sided – Huh7 cells, luciferase reporter, HCV replication inhibitor project, primary screen (AID 1109); settings: Huh7 HCV replicon luciferase reporter, 48 h; higher = more signal;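 also: huh7 hepatoma cells harbouring a luciferase neomycin HCV replicon reporter; luciferase luminescence as measure of HCV replicon replication; test concentration not given here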
# [13] = target: Left-right determination factor 2 (Homo sapiens) (UniProt O00292); assay: small molecules binding LEFTY2 protein – biochemical, small-molecule microarray, 635 nm fluorescence scan, primary screen (AID 1110); settings: higher = more signal
# [14] = target: Calmodulin-1 (Homo sapiens) (UniProt P0DP23); assay: small molecules binding calmodulin-1 with EGTA – biochemical, small-molecule microarray, Cy5-labelled CALM1, profiling panel (AID 1111); settings: Cy5-CALM1 binding fluorescence, higher = more signal;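 also: labelled calmodulin applied in Tris saline Tween buffer holding calcium plus EGTA and DTT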
# [15] = target: Calmodulin-1 (Homo sapiens) (UniProt P0DP23); assay: small molecules binding Ca-loaded calmodulin-1 – biochemical, small-molecule microarray, Cy5-labelled CALM1, plus calcium, artefact control for SMM control-protein annotation, profiling panel (AID 1112); settings: Cy5-CALM1 binding fluorescence, higher = more signal;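 also: score merges spot fluorescence with signal to noise from triplicate slides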
# [16] = probe aWnt5a binding to arrayed compounds – biochemical, biotinylated probe, 635/667 nm fluorescence, primary screen (AID 1113); settings: small-molecule microarray, higher = more signal;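 also: score merges 667 nm fluorescence intensity with signal-to-noise per printed feature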
# [17] = probe aShh binding to arrayed compounds – biochemical, biotinylated probe, 635/667 nm fluorescence, primary screen (AID 1114); settings: small-molecule microarray, higher = more signal;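 also: probe is biotin-labelled aShh protein from a stem cell growth factor screen; measures binding of labelled protein to compounds printed on the slide; score merges feature fluorescence at 667 nm with signal-to-noise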
# [18] = probe aNog binding to arrayed compounds – biochemical, biotinylated probe, 635/667 nm fluorescence, primary screen (AID 1115); settings: small-molecule microarray, higher = more signal;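 also: probe is biotinylated aNog protein used at 0.15 µg/mL for 1 h at 4 C; z-score combines 667 nm fluorescence of each spot with its signal to noise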
# [19] = target: Torsin-1A-interacting protein 1 (Homo sapiens) (UniProt Q5JTV8); assay: compound microarray binding of lysate hLAP1 – cell lysate, small-molecule microarray, COS7 lysate, 635/667 nm fluorescence, primary screen (AID 1116); settings: 635 nm fluorescence, higher = more signal
# [20] = target: Alpha-bungarotoxin (Bungarus multicinctus) (UniProt P60615); assay: compounds binding labelled alpha-BTX control protein – biochemical, small-molecule microarray, Alexa647 label, 635/667 nm fluorescence, artefact control for SMM control protein annotation, profiling panel (AID 1117); settings: alpha-BTX-A647 binding fluorescence, higher = more signal
# Sequence of Alpha-bungarotoxin (Bungarus multicinctus) (P60615 whole entry, looked up): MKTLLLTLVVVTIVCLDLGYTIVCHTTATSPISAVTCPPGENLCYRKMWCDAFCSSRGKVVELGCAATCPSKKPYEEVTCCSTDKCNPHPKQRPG
# Sequence of Epidermal growth factor receptor (Homo sapiens) (P00533 whole entry, looked up): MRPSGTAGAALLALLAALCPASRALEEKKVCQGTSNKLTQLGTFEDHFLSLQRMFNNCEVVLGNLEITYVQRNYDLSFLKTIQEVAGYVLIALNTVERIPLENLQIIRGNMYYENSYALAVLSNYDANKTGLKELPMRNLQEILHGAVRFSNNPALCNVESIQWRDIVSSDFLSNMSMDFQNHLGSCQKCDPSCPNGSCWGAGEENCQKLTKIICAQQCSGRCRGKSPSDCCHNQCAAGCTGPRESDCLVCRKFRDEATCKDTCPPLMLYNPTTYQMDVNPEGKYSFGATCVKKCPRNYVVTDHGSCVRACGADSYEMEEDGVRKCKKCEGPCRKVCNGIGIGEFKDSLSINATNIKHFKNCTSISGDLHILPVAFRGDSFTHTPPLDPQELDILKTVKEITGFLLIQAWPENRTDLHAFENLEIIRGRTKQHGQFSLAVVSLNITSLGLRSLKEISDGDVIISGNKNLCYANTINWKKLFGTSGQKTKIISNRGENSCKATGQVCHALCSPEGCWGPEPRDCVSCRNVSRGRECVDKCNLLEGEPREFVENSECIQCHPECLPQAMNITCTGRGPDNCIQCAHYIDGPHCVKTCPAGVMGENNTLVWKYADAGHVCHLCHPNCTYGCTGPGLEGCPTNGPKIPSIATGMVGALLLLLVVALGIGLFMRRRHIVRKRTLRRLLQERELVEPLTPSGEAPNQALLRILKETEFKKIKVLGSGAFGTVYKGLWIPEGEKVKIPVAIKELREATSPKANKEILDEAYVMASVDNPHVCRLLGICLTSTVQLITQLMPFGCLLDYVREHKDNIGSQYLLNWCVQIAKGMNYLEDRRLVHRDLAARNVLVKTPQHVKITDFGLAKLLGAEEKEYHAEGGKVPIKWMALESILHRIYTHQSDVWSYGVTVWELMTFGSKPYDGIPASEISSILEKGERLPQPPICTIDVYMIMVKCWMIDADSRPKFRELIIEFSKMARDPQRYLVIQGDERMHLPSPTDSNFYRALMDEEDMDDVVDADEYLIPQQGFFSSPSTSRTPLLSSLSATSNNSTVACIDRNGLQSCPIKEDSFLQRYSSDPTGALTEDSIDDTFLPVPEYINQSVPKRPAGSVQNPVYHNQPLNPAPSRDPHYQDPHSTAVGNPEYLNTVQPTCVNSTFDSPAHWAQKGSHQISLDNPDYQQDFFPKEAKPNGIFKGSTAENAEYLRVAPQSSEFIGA
# Sequence of Dickkopf-related protein 1 (Homo sapiens) (O94907 whole entry, looked up): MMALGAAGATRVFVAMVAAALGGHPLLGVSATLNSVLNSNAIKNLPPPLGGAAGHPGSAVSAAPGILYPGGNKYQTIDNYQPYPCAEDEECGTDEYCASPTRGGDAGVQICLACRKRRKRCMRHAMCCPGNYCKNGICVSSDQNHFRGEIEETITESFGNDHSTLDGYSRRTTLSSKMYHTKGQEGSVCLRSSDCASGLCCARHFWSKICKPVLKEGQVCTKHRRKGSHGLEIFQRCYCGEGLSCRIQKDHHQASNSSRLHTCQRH
# Sequence of Follistatin-related protein 3 (Homo sapiens) (O95633 whole entry, looked up): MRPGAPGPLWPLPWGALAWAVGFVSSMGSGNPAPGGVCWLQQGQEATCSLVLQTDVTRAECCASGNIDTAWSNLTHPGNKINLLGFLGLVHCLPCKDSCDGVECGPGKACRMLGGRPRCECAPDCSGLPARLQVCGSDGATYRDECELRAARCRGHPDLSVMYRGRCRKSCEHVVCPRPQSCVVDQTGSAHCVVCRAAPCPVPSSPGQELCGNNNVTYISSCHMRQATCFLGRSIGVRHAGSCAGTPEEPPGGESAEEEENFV
# Sequence of Left-right determination factor 2 (Homo sapiens) (O00292 whole entry, looked up): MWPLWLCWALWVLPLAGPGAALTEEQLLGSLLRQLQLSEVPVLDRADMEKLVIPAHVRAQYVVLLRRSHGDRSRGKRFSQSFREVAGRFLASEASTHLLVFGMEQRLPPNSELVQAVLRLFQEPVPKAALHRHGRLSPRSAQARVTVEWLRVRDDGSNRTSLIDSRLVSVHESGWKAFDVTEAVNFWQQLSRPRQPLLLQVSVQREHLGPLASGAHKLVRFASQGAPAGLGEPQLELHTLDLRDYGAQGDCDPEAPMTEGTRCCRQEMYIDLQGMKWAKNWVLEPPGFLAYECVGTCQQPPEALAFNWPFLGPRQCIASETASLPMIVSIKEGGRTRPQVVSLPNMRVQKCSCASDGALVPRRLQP
# Sequence of Torsin-1A-interacting protein 1 (Homo sapiens) (Q5JTV8 whole entry, looked up): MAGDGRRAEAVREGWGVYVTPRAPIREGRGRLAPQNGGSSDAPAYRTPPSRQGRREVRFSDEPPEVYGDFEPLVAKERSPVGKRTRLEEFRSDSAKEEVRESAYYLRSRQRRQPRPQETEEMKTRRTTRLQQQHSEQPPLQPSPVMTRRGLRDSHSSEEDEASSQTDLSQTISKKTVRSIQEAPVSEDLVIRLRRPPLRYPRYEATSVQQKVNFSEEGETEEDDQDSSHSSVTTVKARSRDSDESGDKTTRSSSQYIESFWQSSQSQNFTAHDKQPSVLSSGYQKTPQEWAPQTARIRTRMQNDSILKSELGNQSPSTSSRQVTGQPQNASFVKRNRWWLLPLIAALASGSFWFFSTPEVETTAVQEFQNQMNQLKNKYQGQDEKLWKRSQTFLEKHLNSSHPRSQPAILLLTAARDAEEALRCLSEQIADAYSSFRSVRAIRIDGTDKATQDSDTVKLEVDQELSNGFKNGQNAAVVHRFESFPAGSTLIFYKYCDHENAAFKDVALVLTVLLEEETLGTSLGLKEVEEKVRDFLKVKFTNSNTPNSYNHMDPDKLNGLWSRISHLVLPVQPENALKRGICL
# Sequence of Fibroblast growth factor 10 (Homo sapiens) (O15520 whole entry, looked up): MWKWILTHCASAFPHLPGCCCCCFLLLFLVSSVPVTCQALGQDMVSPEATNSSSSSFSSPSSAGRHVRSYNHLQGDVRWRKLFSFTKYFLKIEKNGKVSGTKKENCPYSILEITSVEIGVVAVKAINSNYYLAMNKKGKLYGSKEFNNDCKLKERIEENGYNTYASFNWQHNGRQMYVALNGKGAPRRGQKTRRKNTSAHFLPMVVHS
Compound,composite z-score [1],composite z-score [2],composite z-score [3],z-score [4],composite z-score [5],composite z-score [6],composite z-score [7],composite z-score [8],composite z-score [9],composite z-score [10],composite z-score [11],z-score [12],composite z-score [13],composite z-score [14],composite z-score [15],composite z-score [16],composite z-score [17],composite z-score [18],composite z-score [19],composite z-score [20]
COC1OC[C@]2(C)[C@H]3C4=C(CN2C(=O)OC(C)(C)C)[C@H](C)C(CO)C(CO)C4CC[C@@H]13 (stereo not given in full),0.422,1.39,1.52,2.09 (inactive),0.513,1.18,0.0188,0.823,-0.362,1.17,1.22,-1.3,-0.134,2.62,1.39,-0.0007,0.605,1.04,2.14,2.39
N#Cc1ccc(C(O)C2C=CC3C(=O)N(c4ccccc4)C(=O)C3N2Nc2ccccc2)cc1 (stereo not given),0.592,0.759,1,-1.04 (inactive),0.913,-0.0985,0.107,0.391,-0.352,0.877,0.86,-0.875,-0.224,1.03,0.492,0.0357,0.0815,1.09,0.747,1.1
O=C(N1CCCCC1)[C@@]1(CCS(=O)(=O)c2ccccc2)COC(c2ccc(OCCCO)cc2)=N1,1.38,1.12,1.21,1.74 (inactive),0.96,1.02,-0.075,0.348,0.495,1.21,0.517,-0.98,-0.0902,0.695,-0.438,0.0374,-0.0064,-0.489,1.51,0.632
CN(C)C(=O)[C@]1(CCS(=O)(=O)c2ccccc2)N=C(c2ccc(OCCCO)cc2)O[C@@H]1c1ccccc1N=[N+]=[N-],1.78,0.774,0.923,-2.08 (inactive),1.42,0.581,0.564,1.45,0.553,1.33,1.5,0.0131,0.814,1.79,0.291,0.119,0.254,1.9,2.28,1
CC(C)N1C(=O)C[C@@](C(=O)NCCCN(C)C)(c2ccc([N+](=O)[O-])cc2)[C@H]1c1ccc(CO)cc1,-0.133,-0.253,0.692,0.313 (inactive),-0.532,-0.777,-0.496,-0.309,-0.197,0.698,-0.218,-0.581,-0.438,-0.194,-0.774,-0.113,0.0062,-0.141,0.0945,0.942
CCCC[C@@H]1C[C@H]1[C@@H](NC(=O)c1ccccc1)c1ccc(C(F)(F)F)cc1,-0.829,0.455,0.926,-0.188 (inactive),-0.896,-1.74,-1.09,-0.683,-0.993,0.986,-1.52,-0.444,-1.06,-0.17,0.87,-0.0084,-0.296,-0.194,-0.309,-0.501
C=C(/C(=C/C[C@H](OC(=O)c1ccncc1)c1ccc(CO)o1)c1cc(C(=O)OC)ccc1OC)C(C)C,0.805,-0.0125,-0.0735,0.174 (inactive),0.909,0.851,0.0286,0.752,0.667,1.04,1.31,-0.706,0.34,-0.0383,-0.748,0.0037,0.235,-0.0247,0.602,0.0818
O=C(CS)NCCCCCNC(=O)[C@@H]1C[C@@H]2C(=O)N3CCC[C@H]3C(=O)N2[C@@H]1c1cccc(OCCO)c1,1.47,-0.137,0.468,0.501 (inactive),0.453,0.649,0.196,-0.596,0.292,-0.525,1.42,-0.367,-0.429,1.39,-1.29,-0.073,-0.16,-0.565,1.76,1.14
C=CCC(OC(C)=O)[C@@H]1[C@@H](N(Cc2cc3ccccc3o2)C(=O)Cc2ccc(F)cc2)c2cc(OCCCO)ccc2N1C(=O)c1ccc2ccccc2c1 (stereo not given in full),-0.365,-0.0572,0.165,0.111 (inactive),-0.234,-0.711,0.0137,0.331,0.0521,1.04,-0.722,-1.18,-0.453,-0.478,-0.06,-0.0843,0.179,-0.24,0.0682,1.29
CCCCCCc1nc(C2CC2)cc2c1[Si](C(C)C)(C(C)C)OC2,-0.552,-0.226,-0.144,-1.71 (inactive),-0.729,-0.461,-0.375,-0.762,-0.356,0.819,-1.03,-0.622,-0.53,0.208,0.0599,-0.184,-0.214,-0.0784,-0.476,-0.221
O=C1c2ccccc2[C@](Cc2ccccc2I)(C(=O)NCC(F)(F)F)[C@H](c2ccc(CO)cc2)N1C1CCCCC1,1.6,0.663,0.821,1.47 (inactive),1.04,0.884,0.109,0.66,-0.239,0.82,1.27,-1.21,0.133,1.53,0.486,-0.0405,0.0611,0.128,-0.229,1.51
